Compound activity as filed in PubChem BioAssay.
IMPase inh – IMPase inhibition in cells | P97697 | CHO-M1 cells, IP1 accumulation, HTRF TR-FRET ratio | inhibition (IP1 accumulation), % at 46.1 µM | 120,000 tested, under 10 active | AID 901; active means well fitted curve in the direction sought with a large enough effect in the signal ratio, not every such curve was filed as active; inconclusive means small, poorly fitted or top-dose-only effect, or a change in a side signal; inactive means no such curve, though single readings can be large or run the other way; the % refers to the signal ratio;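 further: cells stimulated with carbachol in lithium chloride buffer; plate controls were DMSO basal wells for no effect and reference inhibitor wells for full effect; higher means more IMPase inhibition seen as more IP1 and lower FRET ratio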
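Elevated IP1 in lysates lowers TR-FRET signal (665/620 ratio and 620 channel reported). Cells were CHO-M1, given carbachol (50 uM as added) plus 50mM LiCl, pH 7.4, 30 min, 37C; compounds titrated up to 46 uM; AC50 by Hill equation.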
IMPase Li inh – membrane-permeable IMPase blocker, potentiated with lithium; AID 1457; CHO-M1 cells, IP1 TR-FRET (IP-One), carbachol + lithium; hit rate 0.35% among 210,000; Potency, µM (series often up to 59.4 µM), for the others: at the highest dose activity, negative = IMPase inhibition, hits mostly inhibitors;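 further: IP1 builds up when IMPase is blocked and the TR-FRET signal falls; potency means the concentration at half of the fitted maximal effect; plate controls were basal vehicle for no effect and high inhibitor control for full effect; nearly all actives have a fitted effect of over 50% in size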
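Steps: plate 2000 CHO-M1 cells per well and culture 16–30 h; add compound and lithium; incubate 30 min, 37C; add d2-IP1 tracer and Eu cryptate anti-IP1 antibody in lysis buffer; read after 10 min at room temperature.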
ALDH1A1 inh – ALDH1A1 (human) enzyme inhibition | P00352 | hit rate 7.3% among 220,000 | Purified ALDH1A1, NADH fluorescence, propionaldehyde substrate | Potency, µM (series often up to 75.3 µM), for the others: top-dose activity, negative = inhibition, usual class: inhibitors; active means well fitted inhibition curve with a large enough effect, not every such curve was filed as active; inconclusive means small, poorly fitted or top-dose-only effect, or another doubt; inactive means no such curve, though single readings can be large or run the other way;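 further: potency means the concentration at half of the fitted maximal effect; plate controls were no enzyme wells and a reference inhibitor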
ALOX12 inhib – inhibitors of human 12-lipoxygenase (ALOX12); P18054; purified 12-hLO, xylenol orange hydroperoxide absorbance; Potency, µM (series often up to 57.1 µM), for the others: top-dose activity change, negative = inhibition, usual class: inhibitors; hit rate 0.12% among 150,000; further: potency means the concentration at half of the fitted maximal effect; nearly all actives have a fitted effect of over 55% in size
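Hydroperoxide formation by human 12-lipoxygenase from 40 uM arachidonic acid was followed colorimetrically via ferric-xylenol orange complex, using the 573/405 nm absorbance ratio. Enzyme concentration was 150 nM, with 30 min reaction at room temperature.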
HPGD inh – inhibitors of human 15-hydroxyprostaglandin dehydrogenase (HPGD) | P15428 | Potency, µM, inactives show at the top dose activity change, negative = inhibition, actives largely listed as inhibitors | hit rate 4.3% among 150,000 | purified HPGD, NADH fluorescence kinetic, PGE2 substrate | AID 894; active means well fitted inhibition curve with a large enough effect, not every such curve was filed as active; inconclusive means small, poorly fitted or top-dose-only effect, or another doubt; inactive means no such curve, though single readings can be large or run the other way; further: potency means the concentration at half of the fitted maximal effect
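20 nM HPGD preincubated 15 min at room temperature with compound in 50 mM Tris-HCl pH 8, 0.01% Tween 20. Started with 1 mM NAD+ and 30 uM prostaglandin E2; NADH fluorescence (360/450 nm) read 5 times over 30-s intervals, last minus first.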
NPSR antag – antagonists of human neuropeptide S receptor cAMP signaling | Q6W5P4 | CHO-NPSR cells, cAMP TR-FRET, antagonist mode | Potency, µM (highest dose often 38.3 µM), without a hit: at the top dose activity change, negative = inhibition, hits mostly inhibitors | hit rate 1% among 220,000; further: potency means the concentration at half of the fitted maximal effect; nearly all actives have a fitted effect of over 50% in size
Target sequence (Q6W5P4 whole entry, looked up): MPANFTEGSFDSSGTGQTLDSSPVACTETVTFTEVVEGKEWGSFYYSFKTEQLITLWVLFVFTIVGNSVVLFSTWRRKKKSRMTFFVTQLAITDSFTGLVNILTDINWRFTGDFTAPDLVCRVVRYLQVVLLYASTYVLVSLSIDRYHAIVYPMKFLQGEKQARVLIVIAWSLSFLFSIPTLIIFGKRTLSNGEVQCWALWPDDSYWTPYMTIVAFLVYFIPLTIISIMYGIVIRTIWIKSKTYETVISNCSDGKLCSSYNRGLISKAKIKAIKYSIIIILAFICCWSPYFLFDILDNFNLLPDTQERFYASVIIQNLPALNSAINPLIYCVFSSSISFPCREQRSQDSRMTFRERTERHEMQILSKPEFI
Numbers without * were called inactive; ? = inconclusive; nt = no result shown; ! = a repeat was not active; [ ] = dose if it differs, or a comment. Rows were chosen to be rich in hits. Some 8.9% of all compounds tested hit in one or more screens of this group. Unless noted, the call rests on the fitted dose curve; in most records, active means well fitted curve in the direction sought with a large enough effect; inconclusive means small, poorly fitted or top-dose-only effect, or another doubt; inactive means no such curve, though single readings can be large; an effect the other way counts as inactive or inconclusive. Unless noted, on the % scale 0 is the no-effect control and ±100 the full control effect.

SMILES | IMPase inh | IMPase Li inh | ALDH1A1 inh | ALOX12 inhib | HPGD inh | NPSR antag
CN(Cc1ccccc1)S(=O)(=O)c1ccc(Cl)nc1 | 4 | -6%[38.3 µM] | 22µM* | 3% | -22% | -17%[46.1 µM]
CC(C)c1ccc(C2C(C#N)=C(N)N3C(=C2C#N)Sc2ccccc23)cc1 (configuration not stated) | 0 | -14%[38.3 µM] | 0% | -6% | ? | 7.9µM*
COc1cccc(/C=N/Nc2ncnc3scc(-c4ccccc4)c23)c1OC | 1 | 16%[38.3 µM] | ? | -1% | 18µM* | ?
Cc1ccc(S(=O)(=O)CNC(=O)c2ccccc2)cc1 | 4 | -12%[38.3 µM] | ? | -2% | -15% | -24%[46.1 µM]
COCCNC(=O)/C(C#N)=C/C=C/c1ccccc1 | nt | 10% | -3% | nt | nt | -26%
CC1(C)C(=O)C2(CCCC2)C(=O)OC1c1ccco1 (configuration not stated) | 0 | 21%[38.3 µM] | 22µM* | 3% | -12% | 2%[46.1 µM]
CC(C)Sc1nnc(NC(=O)C2CC2)s1 | 15 | 9%[38.3 µM] | 0.05µM* | -10% | -26% | 12%[46.1 µM]
CN(C)CCNc1nc2c(c(=O)[nH]c(=O)n2C)n1CC(O)COc1ccc(Cl)cc1Cl (configuration not stated) | 2 | 6%[38.3 µM] | ? | -9% | 22µM* | -1%[46.1 µM]
CC(/C=C/C(=O)NO)=C\[C@@H](C)C(=O)c1ccc(N(C)C)cc1 | nt | 23% | 28µM*! | 1%[0.00818 µM] | -22% | nt
CCOc1ccc(/C=C2\SC(=O)N(CCNC(=O)C3COc4ccccc4O3)C2=O)cc1OC (configuration not stated) | nt | 20% | ? | -4% | ? | 18%
Cc1cc(C)n2cc(CSc3ccccn3)nc2n1 | nt | -3% | ? | nt | nt | 9%
COc1ccccc1Nc1nnc(SCC2CCCCO2)s1 (configuration not stated) | nt | 24% | 32µM* | nt | nt | -3%
COc1ccc(/C=N/NC(=O)c2nn(-c3ccccc3)c(=O)c3c(N)scc23)cc1 | 8 | -3%[38.3 µM] | 28µM* | ? | 28µM* | -14%[46.1 µM]
O=S(=O)(NCCNC/C=C/c1ccc(Br)cc1)c1cccc2cnccc12 | nt | 24% | 22µM*! | nt | -25% | 15%[46.1 µM]
Cc1ccc(/C=C/C(=O)N2CCCC(C)C2)cc1 (configuration not stated) | nt | -1% | ? | -1% | 1.6µM* | -12%
CC(C)[C@H](N)c1nnc(SCC(=O)c2ccc(Cl)cc2)o1 | 0 | -9%[38.3 µM] | 3% | -8% | -15% | -4%[46.1 µM]
COc1ccc(C(=O)CCN2CCN(c3ccccc3OC)CC2)cc1 | nt | 16% | 0.14µM* | nt | nt | 0%
COc1ccc(OC)c(NC(=O)C2COc3ccccc3O2)c1 (configuration not stated) | -2 | 10%[38.3 µM] | ? | 2% | -14% | -27%[46.1 µM]
Cc1sc2ncnc(NCCCO)c2c1C | 2 | 4%[38.3 µM] | 6% | -7% | -11% | 6%[46.1 µM]
O=S(=O)(c1ccccc1)c1nc(-c2ccccc2)oc1N1CCOCC1 | nt | -1% | 3.5µM* | nt | nt | 0%
N=C(N)SCCc1ccncc1 | nt | 6% | 18%[13.5 µM] | 0%[11.4 µM] | -2% | nt
CCNc1ccc2noc3c2c1C(=O)c1ccccc1-3 | 2 | 12% | -7% | -7% | -18% | -17%[46.1 µM]
O=C(NC1CCCCC1)C(c1ccc2ncccc2c1)N(Cc1ccco1)C(=O)c1ccc2c(c1)OCCO2 (configuration not stated) | 7 | 4%[38.3 µM] | ? | -2% | -12% | ?
N#Cc1c(-c2ccc3c(c2)OCO3)ccn2nc(-c3cccc(C(F)(F)F)c3)nc12 | 11 | 13µM* | ? | -14% | ? | -21%[46.1 µM]
CC(=O)O[C@H]1CC[C@@]2(C)C(CCC3C2CC[C@]2(C)OC(=O)CCC32)C1 (some centres not stated) | -10 | 17% | 4% | 4% | -10% | -10%
CCN(CC)S(=O)(=O)c1ccc(N/N=C(\C)c2ccc(OC)cc2O)nc1 | nt | nt | nt | nt | nt | -35%
